In PubChem BioAssay (NCI):
The panel holds about 83,000 compounds, 20% with a hit somewhere; the sample as a whole holds those more often.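 How to read the values: 0–100, growth inhibition (40 = 60% inhibited); 0, no net growth; -100 to 0, cell death (-40 = 40% of starting cells died; -100 = all dead).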 A number with no mark means an inactive call. Active and inactive are the calls of the source. Rule for the calls: active = growth percent below 10; inactive = the rest.

Each molecule was assayed on UO-31 renal (assay: NCI-60 one-dose screen, 48 h (100 = growth as untreated, 0 = no growth, -100 = all killed)). Conditions: 10 µM unless noted.
CC(C)(CNC1CCCCC1)OC(=O)c1ccccc1 was tested, and the growth was 77.2%. In the case of COC(=O)c1ccc2[nH]c(O)c(C(=Nc3ccc(N(C)C(=O)CN4CCN(C)CC4)cc3)c3ccc4c(c3)OCO4)c2c1, the growth is reported as 14.7%. O=C(/C=C\c1ccc(NCc2ccc(C(=O)O)cc2)cc1)CCl showed a growth of 78.6%. CCCCCCC(C)N(CC(C)(C)O)C(=O)c1ccc([N+](=O)[O-])cc1 (centres undefined) was tested, and the growth was 58.6%. For C=CN(C)S(C)(=O)=O, the growth was 18.2%. CCCCCCC(C(=O)OCC)(C(=O)OCC)C1CCCCCC1 was tested, and the growth was 90.6%. CCOC(=O)NC1=NCC(C)(C)S1 was tested, and the growth was 86.9%. Molecule Cc1ccc2c(c1)C(=O)CCS2 has a growth of 83.8%. Work on S=C(N/N=C/c1cc(Cl)cc(Cl)c1)NC12CC3CC(CC(C3)C1)C2 yielded a growth of 69%. With COC(=O)C(N)CC(C)C (centres undefined) the growth was 90.5%. In the case of O=C(Nc1ccc(Cl)c(Cl)c1)O/N=C\c1c(Cl)ccc([N+](=O)[O-])c1Cl, the growth is reported as -32.6% (active). O=C(/C=C/c1ccc(Cl)cc1)c1ccc(Cl)cc1 showed a growth of 76.2%. In the case of O=C(Nc1cccc(Cn2c(=O)[nH]c3ccc(Oc4ncccn4)cc3c2=O)c1)c1cccc(F)c1, the growth is reported as 58.9%. Work on CC(=O)c1ccc2c(c1)c1ccccc1n2C yielded a growth of 60.8%. Work on CCC(C)CC(N)O (centres undefined) yielded a growth of 101%. With COc1cc2ncnc(-n3ncc4cc(NC(=O)Nc5ccccc5)ccc43)c2cc1OC the growth was -44.4% (active). Work on O=C(O)CS(=O)c1ccc(Cl)cc1 (centres undefined) yielded a growth of 102%. With O=C1C(=O)c2ccccc2C(O)=C1CCCc1ccc(Oc2ccccc2)cc1 the growth was 43.5%. In the case of O=C1C(Br)=CC2C1C1C3CCC3C2(Br)C12OCCO2 (centres undefined), the growth is reported as 62%. CC1(C)NC(=S)NC1=O gave a growth of 90.6%. CCCCCCCCCCC1OC(C)CC(C)O1 (centres undefined) was tested, and the growth was 90.9%. Work on O=C1C=C(OCC=C(C(F)(F)F)C(F)(F)F)c2ccccc2C1=O yielded a growth of 49.9%. In the case of CCOC1=C(Cl)C(=O)C(OCC)=C(Cl)C1=O, the growth is reported as 83.8%. O=C(NCCO)C(F)(F)F was tested, and the growth was 94.2%. In the case of Oc1ccc(Br)cc1/C=N/NC(=S)NC12CC3CC(CC(C3)C1)C2, the growth is reported as -2.23% (active). In the case of COc1cc(N2C(=O)C=CC2=O)ccc1N1C(=O)C=CC1=O, the growth is reported as 87.1%. Work on c1cc[c]([Bi]([c]2ccccc2)[c]2ccccc2)cc1 yielded a growth of 84.8%. For O=C(CN1C(=O)NC(c2ccccc2)(c2ccccc2)C1=O)c1ccc(N2CCCC2)cc1, the growth was 66.6%. With CC(O)CN(CCO)CCN(CCO)CC(C)O (centres undefined) the growth was 99.6%. CNc1ccc(Nc2ccc(S(=O)(=O)O)cc2)c2c1C(=O)c1ccccc1C2=O gave a growth of 102%. For Cc1ccc(S(=O)(=O)NC(CCC(=O)Nc2ccccc2)C(=O)Nc2ccccc2)cc1 (centres undefined), the growth was -16.3% (active). In the case of COC1(OC)N=C(N)C2(C#N)C3(C(=O)Nc4ccccc43)C12C#N (centres undefined), the growth is reported as 52.9%. For Cn1c2ccccc2c2ccccc21, the growth was 75%. In the case of Oc1ccc([S+](c2ccc(O)cc2)c2ccc(O)cc2)cc1, the growth is reported as 87.5%. In the case of Nc1cc(N)c2nc(-c3ccccc3)c(NCCc3ccc(Cl)c(Cl)c3)nc2c1, the growth is reported as -93% (active). With COC(=O)Nc1nc2ccc(C(=O)c3ccccc3N(C)C3COC3)cc2[nH]1 the growth was 39.9%. CCOP1(=O)CC(C)=C(Cl)C(P(=O)(O)O)C1 (centres undefined) gave a growth of 42.5%. For CCCCCCCCC1OC1CCCCCCCC(=O)O (centres undefined), the growth was 96.7%. In the case of CC(O)CN(CC(C)O)N(CC(C)O)CC(C)O (centres undefined), the growth is reported as 91.1%.
